Shown are actives, neighbours in structure and some others; about 7.8% of the full set was active somewhere.
Lassa entry inh = Lassa virus entry inhibition. 1.2% of 300,000 active. Potency, µM (titrated, usually from 37.9 µM), without a hit: at the highest dose activity change, negative = inhibition, actives largely listed as inhibitors. AID 540256. Lassa virus pseudotype entry inhibition, cell reporter; calls by dose curve; tested in HEK293 cells; note: potency is the fitted concentration of half-maximal effect; nearly all actives have a fitted effect of over 50% in size
HCV inh = inhibitors of hepatitis C virus infection; Huh7.5.1 HCVcc-Cre infection, luciferase reporter, 44 h; AID 651820; 3.4% of 340,000 active; Potency, µM (highest dose often 41.8 µM), for the others: top-dose activity change, negative = inhibition, usual class: inhibitors; active = well fitted inhibition curve with a large enough effect; inconclusive = small, poorly fitted or top-dose-only effect, or another doubt; inactive = no such curve, though single readings can be large or run the other way; note: potency is the fitted concentration of half-maximal effect
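Infectious HCVcc-Cre (~0.5 moi) was added to cells just after compound, with cells seeded 4 h earlier at 1,000 per well. Luciferase activity after 44 h culture reported infection; substrate was incubated 15 min at room temperature before reading.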
VACV mCherry inh = inhibitors of vaccinia virus infection (mCherry reporter signal). Vaccinia virus mCherry reporter infection, fluorescence. Potency, µM (top dose mostly 36.5 µM), for the others: top-dose activity change, negative = inhibition, actives largely listed as inhibitors. 0.63% of 310,000 active; calls by dose curve; tested in A549 cells; note: potency is the fitted concentration of half-maximal effect; nearly all actives have a fitted effect of over 35% in size
HCMV inh = inhibitors of human cytomegalovirus; activity change, negative = inhibition, % at 57.5 µM; 4.5% of 410,000 active; HFF cells, HCMV-luciferase reporter, 72 h; stronger effect = lower value; in the data active = activity change below about -60%; inconclusive = no clear call, values can overlap the other calls; inactive = above about -39%
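Compounds were evaluated in HFFs infected with an HCMV luciferase reporter virus (MOI 1 PFU/cell). Luciferase in lysates collected 72 h post infection served as the replication measure.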
MARV entry inh = blocks Marburg virus binding to or entry into cells; Marburg virus pseudotyped entry inhibition, cell reporter; Potency, µM (highest dose often 37.8 µM), for the others: at the highest dose activity change, negative = inhibition, hits mostly inhibitors; 1.8% of 300,000 active; calls by dose curve; tested in HEK293 cells; note: potency is the fitted concentration of half-maximal effect
VACV Venus inh = inhibitors of vaccinia virus (Venus reporter) | 0.46% of 330,000 active | Vaccinia virus Venus reporter expression, fluorescence | Potency, µM (highest dose often 36.5 µM), for the others: at the top dose activity change, negative = inhibition, actives largely listed as inhibitors | AID 720580; calls by dose curve; tested in A549 cells; note: potency is the fitted concentration of half-maximal effect; nearly all actives have a fitted effect of over 30% in size
* hit, by the source's call; [ ] = another dose, or the depositor's remark. % is set by controls: 0 for no effect and ±100 for the full control effect.

Screening CCCCOC(=O)NC1CCc2cc(OC)c(OC)c(OC)c2-c2ccc(SC)c(=O)cc21 (stereo not given) returned Lassa entry inh inconclusive, HCV inh -30%, VACV mCherry inh inactive, HCMV inh -80*, MARV entry inh inconclusive and VACV Venus inh inconclusive.
`COc1ccc(-c2cc(=O)c3cc(O)ccc3o2)cc1` gave HCV inh 5.6µM*, VACV mCherry inh -8%, HCMV inh 118 and VACV Venus inh -8%.
`CN(NC(=O)C(C)(C)C)c1nc(-c2ccccc2)nnc1C(F)(F)F` gave Lassa entry inh 10%, HCV inh 16%, VACV mCherry inh -5%, HCMV inh -63*, MARV entry inh 10% and VACV Venus inh -8%.
For C=CCn1c2ccccc2c(=O)c2cc(C#CC[C@@H](C)O)ccc21 the results were HCV inh 13µM*, VACV mCherry inh inconclusive, HCMV inh 211 and VACV Venus inh -21%.
Screening O=C(O)c1ccc(NC(=O)c2cccc(S(=O)(=O)Nc3ccc(C(=O)O)cc3)c2)cc1 returned HCV inh 12% and HCMV inh 14.
For Cc1ccc(NC(=O)C2CCCN(c3nnc(C)c4c(C)n(-c5ccccc5)nc34)C2)cc1Cl (stereo not given) the results were Lassa entry inh 0%[46.1 µM], VACV mCherry inh inconclusive, HCMV inh -7 and VACV Venus inh 11µM*.
Cc1cc(C)cc(NC(=S)Nc2cccc3cnccc23)c1 was read as Lassa entry inh 12%[46.1 µM], HCV inh -30%, VACV mCherry inh inconclusive, HCMV inh -24, MARV entry inh -29%[46.1 µM] and VACV Venus inh -21%.
CC(C)(C)OC(=O)N1CCC(c2c(C(=O)NCCN3CCC(Cc4ccccc4)CC3)cnn2-c2cccc(Cl)c2)CC1 was read as Lassa entry inh inconclusive, VACV mCherry inh 11µM*, HCMV inh -100* and VACV Venus inh 11µM*.
For CC1CCc2onc(C(=O)N3CCN(c4cccc(Cl)c4)CC3)c2C1 (stereo not given) the results were Lassa entry inh inconclusive, VACV mCherry inh inactive, HCMV inh -60* and VACV Venus inh -11%.
For CN(C(=O)CSc1nnc(-c2ccc(F)cc2)c2ccccc12)C1CCS(=O)(=O)C1 (stereo not given) the results were Lassa entry inh 0%, HCV inh -19%, VACV mCherry inh -22%, HCMV inh inconclusive, MARV entry inh 5µM* and VACV Venus inh inconclusive.
Screening C[C@@H]1CN([C@H](C)CO)S(=O)(=O)c2ccc(C#Cc3ccccc3)cc2O[C@H]1CN(C)C(=O)Nc1ccc2c(c1)OCO2 returned VACV mCherry inh -10%, HCMV inh -87* and VACV Venus inh -27%.
COc1cccc(CNC(=O)c2cc(=O)[nH]c3ccc(S(=O)(=O)N4CCCC4)cc23)c1 was read as Lassa entry inh 2%[46.1 µM], VACV mCherry inh 7%, HCMV inh inconclusive, MARV entry inh -7%[46.1 µM] and VACV Venus inh 0%.
Screening Cc1ncsc1CCC(=O)N1CCCC(c2nc(-c3ccncc3)ncc2-c2ccccc2)C1 (stereo not given) returned VACV mCherry inh -25% and VACV Venus inh -14%.
For ClC(=Nc1cccc2ccccc12)N(c1ccccc1)c1ccccc1 the results were VACV mCherry inh -5% and VACV Venus inh -10%.
For N#Cc1ccc(OCc2cn(CC(=O)c3ccc(O)cc3)nn2)cc1 the results were Lassa entry inh 1%[46.1 µM].
`Cc1ccc(S(=O)(=O)N2CCN(c3cc4c(cc3[N+](=O)[O-])n(C)c(=O)n4C)CC2)cc1` gave Lassa entry inh inconclusive, HCV inh inconclusive, VACV mCherry inh inactive, HCMV inh -18, MARV entry inh 23µM* and VACV Venus inh -7%.
For Cc1cccc(Oc2nc3ccccn3c(=O)c2/C=C(\C#N)C(=O)NC2CCS(=O)(=O)C2)c1C (stereo not given) the results were Lassa entry inh inconclusive, HCV inh -4%, VACV mCherry inh -24%, HCMV inh -96*, MARV entry inh inconclusive and VACV Venus inh -16%.
Cc1cccc(NC(=O)CSc2nc3c([nH]c4ccccc43)c(=O)n2C)c1C was read as Lassa entry inh -25%[46.1 µM], VACV mCherry inh -2%, HCMV inh 49 and VACV Venus inh -1%.
